Bioassay records from PubChem BioAssay.
Shown are actives, neighbours in structure and some others; about 10% of the full set was active somewhere.
G9a inh-1 – inhibitors of human histone lysine methyltransferase G9a. G9a H3K9 monomethylation, AlphaScreen, 2 h. Potency, µM (doses to about 102 µM), for the others: top-dose activity, negative = inhibition, actives largely listed as inhibitors. 8.8% of 350,000 active. AID 504332; further: potency means the concentration at half of the fitted maximal effect; on the % scale 0 is the no-effect control and ±100 the full control effect; nearly all actives have a fitted effect of over 75% in size
Target sequence (Q96KQ7 913-1193 limits assumed): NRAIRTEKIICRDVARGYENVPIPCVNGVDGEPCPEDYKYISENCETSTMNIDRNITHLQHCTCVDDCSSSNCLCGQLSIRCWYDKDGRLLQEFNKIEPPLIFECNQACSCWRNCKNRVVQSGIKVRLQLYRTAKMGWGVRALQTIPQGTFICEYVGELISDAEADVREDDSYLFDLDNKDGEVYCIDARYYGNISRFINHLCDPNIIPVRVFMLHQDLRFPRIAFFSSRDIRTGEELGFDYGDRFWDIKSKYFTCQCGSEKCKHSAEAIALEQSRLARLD
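Methyltransferase reactions run at room temperature for 2 h (20 nM enzyme, 500 nM biotin-H3K9 peptide, 20 uM SAM) after a 15 min compound preincubation; product detected by AlphaScreen beads and anti-H3K9me1 antibody.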
HP1b chromo inh – inhibitors of HP1-beta chromodomain binding to methylated histone tails; Potency, µM (top dose mostly 114 µM), without a hit: top-dose activity change, negative = inhibition, most hits filed as inhibitors; AlphaScreen HP1-beta / biotin-H3K9me3 peptide binding; 0.56% of 390,000 active; P83916; further: potency means the concentration at half of the fitted maximal effect; nearly all actives have a fitted effect of over 70% in size
Target sequence (P83916 whole entry, looked up): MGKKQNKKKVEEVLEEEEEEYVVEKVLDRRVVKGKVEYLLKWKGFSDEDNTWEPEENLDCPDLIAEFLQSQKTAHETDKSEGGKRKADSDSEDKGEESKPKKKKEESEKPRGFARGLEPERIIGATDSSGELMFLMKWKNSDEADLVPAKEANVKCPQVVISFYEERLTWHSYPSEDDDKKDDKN
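Compound inhibition of the preformed complex between 50 nM HP1-beta and 50 nM biotinylated H3K9me3 peptide was read by AlphaScreen. Buffer was PBS pH 7.4 with 0.01% Tween-20. Incubations ran 30 min at room temperature, with 10 ug/mL donor/acceptor beads.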
JMJD2A Tudor inh – blocks the human JMJD2A Tudor domain. Potency, µM (highest dose often 114 µM), for inactives: at the highest dose activity change, negative = inhibition, most hits filed as inhibitors. 4.4% of 390,000 active. O75164. AID 504339. AlphaScreen JMJD2A-Tudor / H3K4me3 peptide binding; further: potency means the concentration at half of the fitted maximal effect; on the % scale 0 is the no-effect control and ±100 the full control effect; nearly all actives have a fitted effect of over 50% in size
CtBP-E1A blk – inhibitors of CtBP/E1A interaction | 0.49% of 340,000 active | AlphaScreen GST-E1A/His-CtBP binding, 1536-well; hits give low values | AID 651724 | activity change, % (test concentration not listed); in the data active means activity change below about -65%; inconclusive means mostly about -30% to -63%; further: on the % scale 0 is the no-effect control and ±100 the full control effect
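GST-E1A and His-tagged CtBP (125 nM each as 5X stock) were preincubated with pin-transferred compound for 2 h at 37 °C in the dark, then glutathione donor and nickel acceptor beads were added for 1 h before AlphaScreen reading.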
Six1-Eya2 inh – Six1/Eya2 interaction inhibition | Q15475+O00167 | AlphaScreen GST-Six1/His-Eya2 binding, biochemical; hits give low values | activity change, % (test concentration not listed) | 0.56% of 360,000 active; in the data active means activity change below about -65%; inconclusive means mostly about -30% to -63%; further: on the % scale 0 is the no-effect control and ±100 the full control effect
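Homogeneous AlphaScreen proximity assay pairing GST-Six1 with His-tagged Eya2 (added as 5X mix: 250 nM and 500 nM) in 50 mM Tris pH 8.0, 300 mM NaCl, 1 mM TCEP. Glutathione donor and nickel acceptor beads; 1 h, 37 °C, dark.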
BAZ2B inh – BAZ2B (human) inhibition | Q9UIF8 | AlphaScreen BAZ2B-H3K14Ac peptide displacement | Potency, µM (series often up to 114 µM), for inactives: at the top dose activity change, negative = inhibition, hits mostly inhibitors | 4.4% of 360,000 active; further: potency means the concentration at half of the fitted maximal effect; on the % scale 0 is the no-effect control and ±100 the full control effect; nearly all actives have a fitted effect of over 60% in size
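AlphaScreen luminescence quantifies BAZ2B engagement of H3K14Ac peptide; the protein and biotinylated peptide are both at 50 nM final, buffer PBS pH 7.4 with 0.01% Tween-20, all steps at room temperature.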
JMJD2E confirm – confirmation of inhibitors of human JMJD2E demethylase; shares compounds with JMJD2A Tudor inh; Recombinant JMJD2E, FDH-coupled NADH fluorescence (FDH is formaldehyde dehydrogenase); Potency, µM (series often up to 56.8 µM), for inactives: at the top dose activity change, negative = inhibition, hits mostly inhibitors; 93% of 140 active; AID 2677
FDH inh – blocks Pseudomonas putida formaldehyde dehydrogenase, flagging JMJD2E artifacts | shares compounds with JMJD2A Tudor inh | FDH enzyme assay, NADH fluorescence kinetic | Potency, µM (titrated, usually from 56.7 µM), for inactives: top-dose activity, negative = inhibition, actives largely listed as inhibitors | 10% of 140 active | AID 2680
G9a inh-2 – inhibits human G9a histone lysine methyltransferase, hit confirmation. shares compounds with JMJD2A Tudor inh. G9a H3K9 monomethylation, AlphaScreen, 2 h. Potency, µM, most hits filed as inhibitors. 89% of 370 active. AID 588344; further: potency means the concentration at half of the fitted maximal effect; nearly all actives have a fitted effect of over 65% in size
An asterisk follows results filed as active; ? = inconclusive; . = not tested or not shown; [ ] = another dose, or the depositor's remark. Unless noted, the call rests on the fitted dose curve; in most records, active means well fitted curve in the direction sought with a large enough effect; inconclusive means small, poorly fitted or top-dose-only effect, or another doubt; inactive means no such curve, though single readings can be large; an effect the other way counts as inactive or inconclusive.

SMILES	G9a inh-1	HP1b chromo inh	JMJD2A Tudor inh	CtBP-E1A blk	Six1-Eya2 inh	BAZ2B inh	JMJD2E confirm	FDH inh	G9a inh-2
S=C1NCCOCCOCCOCCNC(=S)N2CCOCCOCCN1CCOCCOCC2	9%	39%	3%	1	-3	1%	.	.	.
CC(C)(C)C(=O)Nc1ccc(N2CCCC2)cc1	?	26%	-9%	-4	-8	?	.	.	2.5*
COc1ccc(NC(=O)CC2Sc3ncnn3C2=O)cc1 (stereo not drawn)	1.4µM*	2%	?	3	-10	4%	3.2µM*	0.28µM*	0.63*
Cc1ncc(CO)c2c1Oc1nc(-c3ccc(Cl)cc3)nc(SCC(=O)N3CCCCC3)c1C2	?	26%	-15%	.	.	?	.	.	.
O=C1c2sccc2-c2cccc3cccc1c23	.	.	.	-6	?	.	.	.	.
Cc1ccc(Nc2nc(N)nc(CN3CCN(C)CC3)n2)cc1C	?	.	.	.	.	12%	.	.	.
CC(=O)c1c(C)[nH]c(C(=O)NCc2ccco2)c1C	17%[0.0925 µM]	28%	-8%	1	-1	-10%	.	.	.
O=C(CSc1cn[nH]n1)Nc1cccc(C(=O)O)c1	0.71µM*	18µM*	8.9µM*	7	22	-32%	.	.	1.3*
CCOC(=O)c1ccc(NC(=O)CC2Sc3ncnn3C2=O)cc1 (stereo not drawn)	2.2µM*	?	7.9µM*	-1	-1	-12%	2µM*	0.16µM*	0.56*
Cc1noc(C)c1S(=O)(=O)NC(=O)C1(C)CCN1C(=O)Cc1ccc(-c2ccccc2)cc1 (stereo not drawn)	.	.	.	3	0	.	.	.	.
O=C(CC1Sc2ncnn2C1=O)Nc1ccc(Cl)cc1 (stereo not drawn)	2.5µM*	-19%	?	-4	-5	-33%	2µM*	0.25µM*	?
